Measurements as given in PubChem BioAssay.
The source made the active and inactive calls. Unless noted, no rule for the calls is given here.

Columns and labels:
[1] = HepG2 liver cancer cell viability effects, profiling panel, resazurin fluorescence, 24 h, PK04 Diversity Set (AID 1172); details: higher = more signal; also: test concentration not given here
[2] = basal S. cerevisiae growth modulation, no modifier, primary screen, OD600, strain BY4716, 24 h, basal condition (AID 1173); details: OD600, 24 h, higher = more signal, called active from +8 up or from −8 down
[3] = MM1S myeloma cell viability, profiling panel, resazurin fluorescence, basal, 24 h, PK04 Diversity Set (AID 1174); details: higher = more signal, called active from +8 up or from −8 down;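 also: MM1S multiple myeloma cell line; test concentration not given here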
[4] = molecular target: Dihydroorotate dehydrogenase (quinone), mitochondrial (Plasmodium falciparum (isolate 3D7)) (UniProt Q08210); test: PfDHODH enzyme inhibitors, primary screen, biochemical, C-terminal His tag, absorbance 600 nm (AID 1175); details: DCIP absorbance 600 nm, higher = more signal, called active from +8 up or from −8 down;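 also: recombinant parasite enzyme with a five histidine tag at its C terminus; test concentration not given here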
Chain of Dihydroorotate dehydrogenase (quinone), mitochondrial (Plasmodium falciparum (isolate 3D7)) (Q08210 whole entry, looked up): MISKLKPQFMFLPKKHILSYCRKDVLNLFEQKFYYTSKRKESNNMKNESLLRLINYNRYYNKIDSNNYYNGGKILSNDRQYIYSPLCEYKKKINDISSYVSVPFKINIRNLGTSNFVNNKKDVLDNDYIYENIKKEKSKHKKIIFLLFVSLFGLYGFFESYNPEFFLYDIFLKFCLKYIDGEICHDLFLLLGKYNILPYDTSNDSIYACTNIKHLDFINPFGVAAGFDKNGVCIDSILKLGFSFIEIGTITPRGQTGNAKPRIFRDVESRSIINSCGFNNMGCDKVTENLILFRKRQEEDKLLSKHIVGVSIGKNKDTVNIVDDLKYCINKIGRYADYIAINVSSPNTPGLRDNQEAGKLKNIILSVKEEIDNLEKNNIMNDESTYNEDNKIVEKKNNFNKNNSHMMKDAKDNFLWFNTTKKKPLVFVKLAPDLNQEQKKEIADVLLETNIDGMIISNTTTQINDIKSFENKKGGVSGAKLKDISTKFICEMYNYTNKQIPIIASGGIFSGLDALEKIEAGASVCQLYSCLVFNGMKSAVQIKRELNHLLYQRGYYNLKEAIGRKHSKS

[5] = P. aeruginosa biofilm formation inhibitors, primary screen, strain PAO1, LB-PBS medium, absorbance 600 nm (AID 1176); also: test concentration not given here; details: P. aeruginosa PAO1 growth/biofilm, A600, 12 h; higher = more signal
[6] = S. cerevisiae RM11-1a growth modifiers, primary screen, strain RM11-1a, OD600, basal, 24 h (AID 1177); details: OD600, 24 h, higher = more signal, called active from +8 up or from −8 down;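 also: cultures grown under basal conditions with no added stressor; test concentration not given here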
[7] = E. coli acrAB mutant growth effects, primary screen, E. coli filamentation inducers, strain DRC39, OD650, 24 h (AID 1178); details: higher = more signal, called active from +8 up or from −8 down;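 also: growth measured as culture turbidity by optical density at 650 nm; test concentration not given here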
[8] = E. coli acrAB mutant growth effects, primary screen, E. coli filamentation inducers, strain DRC39, OD650, 48 h (AID 1179);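 also: screen aims at cell division blockers that make cells filament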; details: E. coli DRC39 delta-acrAB growth, higher = more signal, called active from +8 up or from −8 down
[9] = RPMI8226 myeloma cell viability, profiling panel, resazurin fluorescence, basal, 24 h, PK04 Diversity Set (AID 1180); details: higher = more signal;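 also: RPMI8826 multiple myeloma cell line at 5000 cells per well; test concentration not given here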
[10] = molecular target: E3 ubiquitin-protein ligase XIAP (Homo sapiens) (UniProt P98170); test: XIAP binders, primary screen, biophysical, small-molecule microarray, fluorescence 635 nm (AID 1181); details: small-molecule microarray binding, higher = more signal;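 also: score merges 667 nm emission and signal to noise over triplicate slides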
Chain of E3 ubiquitin-protein ligase XIAP (Homo sapiens) (P98170 whole entry, looked up): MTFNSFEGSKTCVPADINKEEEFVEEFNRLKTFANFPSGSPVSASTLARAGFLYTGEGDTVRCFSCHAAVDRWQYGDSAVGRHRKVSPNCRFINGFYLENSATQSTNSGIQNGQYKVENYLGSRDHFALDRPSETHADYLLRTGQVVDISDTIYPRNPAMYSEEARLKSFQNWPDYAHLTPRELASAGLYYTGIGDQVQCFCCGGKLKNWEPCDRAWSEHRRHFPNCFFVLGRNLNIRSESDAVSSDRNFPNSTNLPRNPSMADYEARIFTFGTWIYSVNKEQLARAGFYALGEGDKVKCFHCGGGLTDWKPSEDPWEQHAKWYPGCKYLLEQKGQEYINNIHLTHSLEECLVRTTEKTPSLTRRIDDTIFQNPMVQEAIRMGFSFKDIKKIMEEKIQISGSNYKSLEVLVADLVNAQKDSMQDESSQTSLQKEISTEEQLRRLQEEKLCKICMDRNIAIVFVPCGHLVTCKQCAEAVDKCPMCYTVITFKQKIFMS

Row | Structure (SMILES) | z-score [1] | z-score [2] | z-score [3] | composite z-score [4] | z-score [5] | z-score [6] | z-score [7] | z-score [8] | z-score [9] | composite z-score [10]
1 | C=C(C(=O)CC[C@@H](OC(=O)c1ccccc1-c1ccccc1C(=O)O)c1ccc(CO)o1)C(C)C | -0.31 | -0.317 (inactive) | 0.114 (inactive) | -2.18 (inactive) | 1.63 (inactive) | 0.0083 (inactive) | 0.159 (inactive) | -0.171 (inactive) | 0.16 | -0.282
2 | C=CCNC(=O)[C@H]1[C@@H]2C(=O)O[C@@H](c3ccccc3)[C@@H](c3ccccc3)N2[C@@H](c2ccc(O)cc2)[C@]12C(=O)Nc1ccc(C#CCC(C(=O)OC)C(=O)OC)cc12 | -0.111 | 0.24 (inactive) | 0.0789 (inactive) | -7.4 (inactive) | 0.293 (inactive) | 0.249 (inactive) | -0.254 (inactive) | -0.0535 (inactive) | -3.01 | 0.256
3 | [N-]=[N+]=NCc1ccccc1C[C@@]1(C(=O)NCCN2CCOCC2)N=C(c2ccc(OCCCO)cc2)O[C@@H]1c1ccccc1 | -0.419 | -2.05 (inactive) | -0.909 (inactive) | 0.742 (inactive) | -0.0025 (inactive) | -0.411 (inactive) | 0.594 (inactive) | -0.959 (inactive) | -1.02 | 0.0297
4 | COCCOC(=O)N1C(=O)[C@@]2(c3cc(C#CC4(O)CCCCCC4)ccc31)[C@H](C(N)=O)[C@H]1C(=O)O[C@H](c3ccccc3)[C@H](c3ccccc3)N1[C@@H]2c1ccc(OCCO)cc1 | -0.905 | 0.842 (inactive) | -3.72 (inactive) | 0.42 (inactive) | 2.53 (inactive) | 2.58 (inactive) | 0.141 (inactive) | 0.282 (inactive) | -3.3 | 0.128
5 | COc1ccc([Si](C)(C)[C@H]2[C@H](CC(=O)N(CCO)Cc3ccccc3)O[C@@]3(C(=O)N(Cc4ccc(N5C(=O)c6cccc7cccc5c67)cc4)c4ccccc43)[C@@H]2C)cc1 | -1.14 | 1.21 (inactive) | -2.21 (inactive) | -1.51 (inactive) | 0.319 (inactive) | 2.45 (inactive) | -0.838 (inactive) | -1.02 (inactive) | -2.14 | 0.177
6 | O=C(NCC(F)(F)F)[C@@H]1c2ccccc2C(=O)N(Cc2cc(C(F)(F)F)cc(C(F)(F)F)c2)[C@H]1c1ccc(CO)cc1 | 0.0606 | 1.26 (inactive) | 0.885 (inactive) | 0.398 (inactive) | -0.0249 (inactive) | 0.378 (inactive) | 0.783 (inactive) | 1.41 (inactive) | 1.1 | 0.295
7 | Cc1ccc(S[C@]2(C(=O)NCc3ccccc3)CC(=O)N(Cc3ccccc3Cl)[C@@H]2c2ccc(CO)cc2)cc1 | -1.46 | -0.288 (inactive) | 0.464 (inactive) | 0.429 (inactive) | 0.338 (inactive) | 0.884 (inactive) | -0.545 (inactive) | -0.756 (inactive) | 0.335 | 0.0623
